Reference: PubChem BioAssay (NCI)
This is part of a sample that, as a whole, favours compounds with a hit. Of some 83,000 tested, about 20% had one in any assay.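 Plates (96-well) were seeded with cells, treated with compound at one concentration, and incubated for 48 hours before percent growth was determined.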 The source made the active and inactive calls. How the source made its calls: active means growth percent below 10; inactive means the rest.

Assays:
Test in all cases: NCI-60 one-dose screen, 48 h (100 = growth as untreated, 0 = no growth, -100 = all killed)
Settings in all cases: 10 µM
DU-145 prostate = tested on: DU-145 prostate
MALME-3M melanoma = tested on: MALME-3M melanoma
MDA-MB-231 breast = tested on: MDA-MB-231 breast
RXF 393 renal = tested on: RXF 393 renal
SF-268 CNS = tested on: SF-268 CNS
SF-295 CNS = tested on: SF-295 CNS
SF-539 CNS = tested on: SF-539 CNS
UACC-257 melanoma = tested on: UACC-257 melanoma
M14 melanoma = tested on: M14 melanoma
HCT-15 colon = tested on: HCT-15 colon
HT29 colon = tested on: HT29 colon
SNB-75 CNS = tested on: SNB-75 CNS
SNB-19 CNS = tested on: SNB-19 CNS
U251 CNS = tested on: U251 CNS
SK-MEL-5 melanoma = tested on: SK-MEL-5 melanoma
UACC-62 melanoma = tested on: UACC-62 melanoma
LOX IMVI melanoma = tested on: LOX IMVI melanoma
SK-MEL-28 melanoma = tested on: SK-MEL-28 melanoma
PC-3 prostate = tested on: PC-3 prostate

Measured: growth

O=C(Nc1ccc(OCC(=O)c2ccccc2)cc1)Nc1ccc(Cl)c(C(F)(F)F)c1
inactive: DU-145 prostate 49.2% | MALME-3M melanoma 10.4% | MDA-MB-231 breast 16.8% | SF-268 CNS 18.9% | SF-295 CNS 13.2% | SF-539 CNS 12.1% | M14 melanoma 17.5% | HCT-15 colon 17.8% | HT29 colon 29.3% | SNB-19 CNS 15.7% | U251 CNS 25.8%
active: RXF 393 renal -36.7% | UACC-257 melanoma 7.84% | SNB-75 CNS 3.5% | SK-MEL-5 melanoma -61.2% | UACC-62 melanoma -21.3% | LOX IMVI melanoma -24.4% | SK-MEL-28 melanoma 4.82%

Cc1ccc(/C=C(\C#N)n2nnc3c(F)cccc32)cc1
inactive: DU-145 prostate 13.9% | MALME-3M melanoma 34.7% | SF-268 CNS 24.3% | SF-295 CNS 16% | UACC-257 melanoma 38.6% | M14 melanoma 36.6% | HCT-15 colon 12.2% | SNB-75 CNS 17.9% | PC-3 prostate 24.7% | UACC-62 melanoma 36.8% | SK-MEL-28 melanoma 28.8%
active: MDA-MB-231 breast -18.1% | RXF 393 renal -4.78% | SF-539 CNS -27.9% | HT29 colon 2.75% | U251 CNS -26.1% | SK-MEL-5 melanoma -23.5% | LOX IMVI melanoma -9.47%

CNC(=O)c1cc(-c2ccc(NC(=O)Nc3ccc(C)cc3)cc2)nc2cccnc12
inactive: DU-145 prostate 109% | MALME-3M melanoma 109% | MDA-MB-231 breast 93.3% | RXF 393 renal 100% | SF-268 CNS 104% | SF-295 CNS 95.6% | SF-539 CNS 99% | UACC-257 melanoma 123% | M14 melanoma 116% | HCT-15 colon 93.6% | HT29 colon 99.2% | SNB-75 CNS 107% | SNB-19 CNS 91.7% | U251 CNS 101% | PC-3 prostate 87.1% | SK-MEL-5 melanoma 95.4% | UACC-62 melanoma 83.8% | SK-MEL-28 melanoma 118%

CC(=O)Nc1nc(-c2ccc(N3CCN(C)CC3)c(NS(=O)(=O)c3ccc(C(F)(F)F)cc3)c2)cs1
inactive: DU-145 prostate 23.3% | MALME-3M melanoma 38.1% | MDA-MB-231 breast 24.2% | SF-268 CNS 41.1% | SF-295 CNS 46% | UACC-257 melanoma 49.5% | SNB-19 CNS 45.6% | PC-3 prostate 30.3%
active: RXF 393 renal -47% | SF-539 CNS -86.4% | M14 melanoma -3.51% | HCT-15 colon -67.7% | HT29 colon -18.7% | SNB-75 CNS 1.07% | SK-MEL-5 melanoma 7.11% | UACC-62 melanoma 6.26% | LOX IMVI melanoma -85.4% | SK-MEL-28 melanoma 5.39%
